# Laboratory results taken from PubChem BioAssay (NCATS).
# Results filed as inconclusive are left out. Entries that show only a call come without a potency. Unmarked numbers belong to inactive results. Calls of active or inactive are those of the source. Unless noted, calls follow the shape of the dose curve; as a rule, active = well fitted curve in the direction sought with a large enough effect; inconclusive = small, poorly fitted or top-dose-only effect, or another doubt; inactive = no such curve, though single readings can be large; an effect the other way counts as inactive or inconclusive.
# What was measured:
# [1] = target: Cellular tumor antigen p53 (Homo sapiens) (UniProt P04637); assay: Primary qHTS for small molecule compounds that upregulate eGFP-tagged delta133p53alpha (in C-terminal) cells. (AID 2060324); also: potency is read from the fitted curve at half-maximal effect
# Chain of Cellular tumor antigen p53 (Homo sapiens) (P04637 whole entry, looked up): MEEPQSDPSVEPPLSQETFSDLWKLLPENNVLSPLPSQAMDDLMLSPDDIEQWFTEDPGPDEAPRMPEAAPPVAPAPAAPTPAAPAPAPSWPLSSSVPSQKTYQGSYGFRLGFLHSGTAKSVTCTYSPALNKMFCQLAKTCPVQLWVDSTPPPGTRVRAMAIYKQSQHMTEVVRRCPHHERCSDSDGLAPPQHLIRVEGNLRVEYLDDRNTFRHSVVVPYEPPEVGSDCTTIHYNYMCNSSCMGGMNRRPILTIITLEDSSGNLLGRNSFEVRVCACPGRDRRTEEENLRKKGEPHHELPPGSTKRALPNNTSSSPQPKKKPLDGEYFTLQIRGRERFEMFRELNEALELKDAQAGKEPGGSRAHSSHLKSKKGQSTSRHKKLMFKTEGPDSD
# Summary of the method: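 Readout: filtered GFP peak intensity of gated cells (laser scanning cytometer), normalized plate-wise to intraplate controls, DMSO wells = 0% activity. Cells: NCI-H358 D133p53a-eGFP, dox 100 ng/ml 24 h beforehand, then compound 24 h, 37 °C.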
# [2] = target: Aldehyde dehydrogenase, mitochondrial (Homo sapiens) (UniProt P05091); assay: qHTS for Inhibitors of the Aldehyde Dehydrogenase Family (ALDH2) Validation screens (AID 2061302; active = well fitted inhibition curve with a large enough effect; title and protocol of this record describe different tests; also: potency is read from the fitted curve at half-maximal effect)
# [3] = target: Retinaldehyde dehydrogenase 3 (Homo sapiens) (UniProt P47895); assay: qHTS for Inhibitors of the Aldehyde Dehydrogenase Family (ALDH1A3) Validation screen (AID 2061312); also: nearly all actives have a fitted effect of over 45% in size
# [4] = BET inhibitor-based combinations targeting novel dependencies in MECOM-rearranged (r) AML: SET-2 cell line (AID 2202231); details: SET-2 AML cells viability, CellTiter-Glo luminescence, 48 h; viability: active compounds read low, concentration not given here; also: nearly all actives have a fitted effect of over 35% in size; also: potency is read from the fitted curve at half-maximal effect
# Summary of the method: (§1)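 Viability of cells (500 per well) is scored by luminescent CellTiter-Glo at 48 hr post-dosing. Eleven-point titrations are normalized to DMSO and empty controls and reduced to AUC values.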
# [5] = BET inhibitor-based combinations targeting novel dependencies in MECOM-rearranged (r) AML: OCI-AML3 cell line (AID 2202232); details: Potency: OCI-AML3 viability; also: nearly all actives have a fitted effect of over 35% in size; also: potency is read from the fitted curve at half-maximal effect
# Summary of the method: as §1
# [6] = BET inhibitor-based combinations targeting novel dependencies in MECOM-rearranged (r) AML: MV-4-11 cell line (AID 2202233); also: nearly all actives have a fitted effect of over 45% in size; also: potency is read from the fitted curve at half-maximal effect
# Summary of the method: (§2)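 Using pin-tool transfer, drugs were added in 11 doses to cells (500/well), incubated 48 hr, and assessed with CellTiter-Glo. Z-AUC is a mean-centring transformation applied separately to each screened line.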
# [7] = BET inhibitor-based combinations targeting novel dependencies in MECOM-rearranged (r) AML: HNT-34 cell line (AID 2202234); also: nearly all actives have a fitted effect of over 35% in size; also: potency is read from the fitted curve at half-maximal effect
# Summary of the method: as §2
# [8] = BET inhibitor-based combinations targeting novel dependencies in MECOM-rearranged (r) AML: UCSD-AML1 cell line (AID 2202235); also: nearly all actives have a fitted effect of over 40% in size; also: potency is read from the fitted curve at half-maximal effect
# Summary of the method: as §2
# [9] = target: Aldehyde dehydrogenase, mitochondrial (Homo sapiens) (UniProt P05091); assay: qHTS for Inhibitors of the Aldehyde Dehydrogenase Family (ALDH2) Primary screen (AID 2061308); also: nearly all actives have a fitted effect of over 55% in size
# [10] = target: Retinaldehyde dehydrogenase 3 (Homo sapiens) (UniProt P47895); assay: qHTS for Inhibitors of the Aldehyde Dehydrogenase Family (ALDH1A3) Primary screen (AID 2061315)
# [11] = qHTS for Inhibitors of the Aldehyde Dehydrogenase Family (ALDH1A2, ALDH1A3, ALDH2, ALDH3A1) (AID 2061307); also: nearly all actives have a fitted effect of over 50% in size
# [12] = BET inhibitor-based combinations targeting novel dependencies in MECOM-rearranged (r) AML: AML-194 cell line (AID 2202237; also: nearly all actives have a fitted effect of over 40% in size)
# Summary of the method: as §1
# [13] = BET inhibitor-based combinations targeting novel dependencies in MECOM-rearranged (r) AML: AML-191 cell line (AID 2202236; also: nearly all actives have a fitted effect of over 35% in size)
# Summary of the method: as §1
# [14] = target: Retinal dehydrogenase 2 (Homo sapiens) (UniProt O94788); assay: qHTS for Inhibitors of the Aldehyde Dehydrogenase Family (ALDH1A2) Confirmation screens (AID 2061314); also: nearly all actives have a fitted effect of over 65% in size
smiles,measurement,setting,value
N=c1ccn2c(n1)O[C@H]1[C@H](O)[C@@H](CO)O[C@H]12,Potency,[1],inactive
same,Potency,[2],inactive
same,Potency,[3],inactive
CC(C)COCC(CN(Cc1ccccc1)c1ccccc1)N1CCCC1 (configuration not stated),Potency,[1],inactive
same,Potency,[2],inactive
same,Potency,[3],inactive
same,Potency,[4],23.5 µM (active)
same,Potency,[5],18.6 µM (active)
same,Potency,[6],26.3 µM (active)
same,Potency,[7],16.6 µM (active)
same,Potency,[8],20.9 µM (active)
Cc1cc(NC(=O)Nc2ccc3c(ccn3C)c2)sn1,Potency,[1],inactive
same,Potency,[2],inactive
same,Potency,[3],inactive
O=C(c1ccc(F)cc1)C1CCN(CCn2c(=O)[nH]c3ccccc3c2=O)CC1,Potency,[1],inactive
same,Potency,[2],inactive
same,Potency,[9],inactive
same,Potency,[3],inactive
same,Potency,[10],inactive
O=C1OC(=O)C2C3CCC(O3)C12 (configuration not stated),Potency,[1],inactive
same,Potency,[2],inactive
same,Potency,[3],inactive
CCCCC1C(=O)N(c2ccccc2)N(c2ccccc2)C1=O,Potency,[1],inactive
same,Potency,[2],inactive
same,Potency,[3],inactive
CCCN1C[C@H](CSC)C[C@@H]2c3cccc4[nH]cc(c34)C[C@H]21,Potency,[1],inactive
same,Potency,[2],inactive
same,Potency,[9],inactive
same,Potency,[10],inactive
CC/C(=C(\c1ccccc1)c1ccc(OCCN(C)C)cc1)c1ccccc1,Potency,[1],inactive
same,Potency,[2],inactive
same,Potency,[3],inactive
same,Potency,[4],12.1 µM (active)
same,Potency,[6],15.2 µM (active)
same,Potency,[7],15.2 µM (active)
CC(=O)SC1CC2=CC(=O)CC[C@]2(C)C2CC[C@@]3(C)C(CC[C@@]34CCC(=O)O4)C12 (some centres not stated),Potency,[1],inactive
same,Potency,[2],inactive
same,Potency,[3],inactive
O=C(O)c1ccccc1Nc1cccc(OCc2ccc3ccccc3n2)c1,Potency,[1],inactive
same,Potency,[2],inactive
same,Potency,[11],7.98 µM (active)
same,Potency,[3],inactive
CC(=O)[C@H]1CCC2C3CC=C4C[C@@H](OS(=O)(=O)O)CC[C@]4(C)C3CC[C@@]21C (some centres not stated),Potency,[1],inactive
same,Potency,[2],inactive
same,Potency,[3],inactive
CCCc1nn(C)c2c(=O)[nH]c(-c3cc(S(=O)(=O)N4CCN(C)CC4)ccc3OCC)nc12,Potency,[1],inactive
same,Potency,[2],inactive
same,Potency,[9],inactive
same,Potency,[3],inactive
same,Potency,[10],inactive
same,viability,[4],114%
same,Potency,[5],inactive
same,Potency,[6],inactive
same,Potency,[7],inactive
same,Potency,[8],inactive
same,Potency,[12],inactive
C[N+]1(CCCCC[N+]2(C)CCCC2)CCCC1,Potency,[1],inactive
same,Potency,[2],inactive
S=C(S)N1CCCC1,Potency,[1],15.1 µM (active)
same,Potency,[2],3.16 µM (active)
CC(O)C(O)[C@H]1CNc2nc(N)[nH]c(=O)c2N1 (some centres not stated),Potency,[1],inactive
same,Potency,[2],8.91 µM (active)
Cc1ccccc1/C=C/C1=NCCN1,Potency,[1],inactive
same,Potency,[2],inactive
same,Potency,[3],inactive
Nc1ccc2c3c(cccc13)C(=O)NC2=O,Potency,[1],30.1 µM (active)
same,Potency,[2],inactive
same,Potency,[3],inactive
CCCCCCC(=O)OC1CC(C)(C)NC(C)(C)C1,Potency,[1],inactive
same,Potency,[2],inactive
same,Potency,[3],inactive
Cc1ccccc1C(OCCN(C)C)c1ccccc1 (configuration not stated),Potency,[1],inactive
same,Potency,[2],inactive
same,Potency,[3],inactive
O=[N+]([O-])c1cccc2cn[nH]c12,Potency,[1],inactive
same,Potency,[2],inactive
same,Potency,[3],inactive
CSc1ccc2c(c1)N(CCC1CCCCN1C)c1ccccc1S2 (configuration not stated),Potency,[1],inactive
same,Potency,[2],inactive
same,Potency,[3],inactive
C=CCc1cccc(C=NNC(=O)CN2CCN(Cc3ccccc3)CC2)c1O,Potency,[1],inactive
same,Potency,[2],inactive
same,Potency,[3],inactive
CCCCCCCCCCCCCCCCCCOC[C@H](COP(=O)([O-])OCC[N+](C)(C)C)OC,Potency,[1],inactive
same,Potency,[2],inactive
same,Potency,[3],inactive
O=C1C(SCCO)=C(SCCO)C(=O)c2ccccc21,Potency,[1],8.49 µM (active)
same,Potency,[2],2.24 µM (active)
same,Potency,[3],inactive
CCOC(=O)C(C)Oc1cccc2c(=O)n(CC(=O)Nc3ccc4c(c3)OCCO4)ccc12 (configuration not stated),Potency,[1],inactive
same,Potency,[2],inactive
same,Potency,[3],inactive
same,viability,[4],114%
same,Potency,[5],3.72 µM (active)
same,Potency,[6],3.32 µM (active)
same,Potency,[7],inactive
same,Potency,[13],inactive
same,Potency,[12],inactive
N[C@@H](Cc1ccc(O)c(I)c1)C(=O)O,Potency,[1],inactive
same,Potency,[2],inactive
same,Potency,[3],inactive
COc1ccc2c(c1)CCC1C2CC[C@@]2(C)C1CC[C@@H]2NCCCCCCN1C(=O)C=CC1=O (some centres not stated),Potency,[1],inactive
same,Potency,[2],inactive
same,Potency,[3],inactive
O=S(=O)(c1cccc2c(I)cccc12)N1CCCNCC1,Potency,[1],inactive
same,Potency,[2],inactive
same,Potency,[11],inactive
same,Potency,[14],inactive
same,Potency,[5],20.9 µM (active)
same,Potency,[6],inactive
same,Potency,[7],inactive
same,Potency,[8],inactive
same,Potency,[13],inactive
same,Potency,[12],inactive
Nc1ccc(N2C(=O)c3ccccc3C2=O)c(Cl)c1,Potency,[1],inactive
same,Potency,[2],inactive
same,Potency,[3],inactive
